In all, about 340,000 compounds went through this assay and about 2,300 (0.68%) were called active. This excerpt belongs to a sample that is enriched for actives. Values without a mark were called inactive. Rule as the data show it: active = growth rescue above about 28% (passing the limit was not always enough); inconclusive = no clear call, values can overlap the other calls.

Here are results for 58 molecules from PubChem BioAssay AID504582 (Broad Institute, 2011).

The nature of this assay: rescue of yeast from PfHsp40 toxicity, primary screen, S. cerevisiae, ATP luminescence (AID 504582).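 Also: yeast W303a lacking pdr1 and pdr3 grown in galactose medium; growth measured after three days at 30 °C.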 Particulars: S. cerevisiae expressing PfHsp40, growth rescue, at 12.5 µM, hits give high values.
As for `Nc1ccc(C(=O)Nc2ccccc2N)cc1`, the growth rescue was 0.192%.

Turning to `CSc1ccc(CNCCN2CCOCC2)cc1`, the growth rescue is -0.373%.

Take `NS(=O)(=O)c1ccc(CCNC(=O)c2ccc(Cl)c(S(=O)(=O)N3CCCCCC3)c2)cc1`: the growth rescue is 0.571%.

With `CCCc1nc2scc(-c3ccc(C)cc3)c2c(=O)n1N`, the growth rescue was 0.943%.

As to `CC(=O)/C(=N\Nc1ccc(Cl)cc1Cl)Sc1cccc2cccnc12`, the growth rescue was 67.7% (active).

Turning to `O=C(Nc1nnc(-c2ccc(Cl)cc2)o1)c1ccccc1Br`, the growth rescue is 92.7% (active).

Take `CC(=O)Oc1ccc(C)cc1N1C(=O)c2ccc(C(=O)O)cc2C1=O`: the growth rescue was 103% (active).

Regarding `Cn1ncc(Br)c1C(=O)NC1CCCC1`, the growth rescue was -0.467%.

Turning to `COc1ccc(C(=O)NC2CC2)cc1OC1CCN(Cc2cnn(C)c2)CC1`, the growth rescue is -0.458%.

For the molecule `CC(=O)c1ccc(S(=O)(=O)Nc2ccc(C(=O)NCC(c3ccccc3)N(C)C)cc2)cc1` (stereo not drawn), the growth rescue was 0.039%.

On to `Cc1csc(NC(=S)Nc2cccc(Cl)c2)n1`, for which the growth rescue is 118% (active).

For `Cc1ccc2c(c1)N(CC(=O)NCCCN1CCCCC1)C(=O)c1cccnc1O2`, the growth rescue is -0.596%.

In the case of `CC(C)(C)OC(=O)C[C@@H]1C/C=C\C[C@@H](CC(=O)N[C@H](CO)Cc2ccccc2)C(=O)NCCOC1=O`, the growth rescue is -0.196%.

As to `O=C(NCCCN1CCOCC1)c1cc(-c2cccc(O)c2)on1`, the growth rescue is 44.1% (active).

As for `O=C1C(C=NCC2CCCO2)=C(O)c2ccccc21` (stereo not drawn), the growth rescue was 0.444%.

Consider `O=C(CCc1ccccc1)NNC(=O)COc1ccc(Cl)cc1`, for which the growth rescue was -0.417%.

Turning to `Cn1cccc1/C=N/NC(=O)c1ccc(OC(F)(F)C(F)F)cc1`, the growth rescue was -1.34%.

On to `COc1ccc(C(CNC(=O)c2ccc(NS(=O)(=O)c3ccc(F)c(C)c3)cc2)N(C)C)cc1` (stereo not drawn), for which the growth rescue was -1.73%.

Turning to `CCC(=O)Nc1nc(C)c(C(=O)Nc2cccc(Cl)c2)s1`, the growth rescue is 68.4% (active).

For the molecule `COc1cccc(-n2c(SCC(=O)c3c[nH]c4ccccc34)nc3ccccc3c2=O)c1`, the growth rescue was -1.82%.

For `CC1(C)CC(=O)c2c(n(S(=O)(=O)c3ccccc3)c3ccc(NS(=O)(=O)c4ccccc4)cc23)C1`, the growth rescue was -0.451%.

Take `COc1cc(OC)nc(N/N=C(\c2ccccc2)c2ccncc2)n1`: the growth rescue was 0.409%.

Consider `COC(=O)c1nc(NC(=O)c2ccccc2)n[nH]1`, for which the growth rescue is -0.423%.

With `Cc1ccc(N2C(=O)C3N=NN(CC(=O)N4N=C(c5cccc6ccccc56)CC4c4ccccc4)C3C2=O)cc1` (stereo not drawn), the growth rescue is -1.11%.

For the molecule `Cc1cc(Cl)nc(NC(=O)Nc2cccc(Cl)c2)n1`, the growth rescue is -0.042%.

As for `CC(Oc1ccc2ccccc2c1)C(=O)NNC(=S)NC(=O)c1ccco1` (stereo not drawn), the growth rescue was 58.8% (active).

In the case of `CCC1CCCCN1C(=O)CSc1nc2c(c(=O)n(C)c(=O)n2C)n1C` (stereo not drawn), the growth rescue was 17.3%.

Take `O=C(CCc1nnc2ccc(NCCCN3CCCC3=O)nn12)NCc1ccccc1Cl`: the growth rescue was -0.483%.

On to `CCN(CC)C(=O)C1CCC(C)(C(=O)O)C1(C)C` (stereo not drawn), for which the growth rescue is 1.46%.

As for `COc1ccc(OCC(O)CN(C)C(=O)C(C)Oc2ccccc2)cc1` (stereo not drawn), the growth rescue was -0.614%.

For the molecule `CCOC(=O)N1CCN(CC(=O)n2c(C)c(C)c3ccccc32)CC1`, the growth rescue was 1.25%.

As to `O=S(=O)(c1ccc(OCC(O)CN2CCN(c3ccccc3Cl)CC2)cc1)N1CCOCC1` (stereo not drawn), the growth rescue is 2.31%.

On to `O=C(NNc1cc(Cl)ccc1Cl)c1cccnc1Cl`, for which the growth rescue was 0.035%.

As for `Cc1ccc(CNC(=O)CC2Sc3ccccc3NC2=O)cc1` (stereo not drawn), the growth rescue was 0.304%.

Consider `C#CCOCCOCCOCCNc1nc(N2CCN(C(=O)CCCCCCCCCCNC(=O)[C@H]([C@@H](C)CC)n3cc(CCCCN=C(N)N)nn3)CC2)nc(N2CCN(C(=O)CCCCCCCCCCNC(=O)[C@H](CO)n3cc(CCCSC)nn3)CC2)n1`, for which the growth rescue was 29.5% (active).

In the case of `COc1ccc(N2CCN(C(=O)CNC(=O)c3ccc(C(C)(C)C)cc3)CC2)cc1`, the growth rescue was -0.643%.

With `COc1ccc(NC(=O)N2CCCC2C(=O)NCc2ccccc2Cl)cc1` (stereo not drawn), the growth rescue is -2.16%.

With `CCN(CC)S(=O)(=O)c1ccc(CNC(=O)CN2C(=O)NC3(CCc4ccccc43)C2=O)cc1` (stereo not drawn), the growth rescue was 0.805%.

As to `COc1ccc2c(c1)OC(O)(C(F)(F)C(F)F)CC2=O` (stereo not drawn), the growth rescue is 0.213%.

As for `COc1cc(C(=O)NCc2ccncc2)cc(Br)c1OCc1ccccc1`, the growth rescue was 1.27%.

For `O=C(/C=C/c1ccccc1[N+](=O)[O-])OCC(=O)N1CCCC1`, the growth rescue is 48.9% (active).

With `CCOC(=O)c1cnc(Nc2nc3ccccc3o2)nc1CSC(=S)N1CCCCC1`, the growth rescue is -0.518%.

For the molecule `COc1ccc(-c2nc3ccccc3c(=O)n2CCc2ccc(O)cc2)cc1`, the growth rescue was 31.2% (active).

For `CN(Cc1ccc(F)cc1)C(=O)CN1C(=O)c2ccccc2S1(=O)=O`, the growth rescue was -1.04%.

Take `Cc1cccc(C)c1NC(=O)CCCSc1nnc(-c2ccco2)n1-c1ccccc1`: the growth rescue was 0.934%.

As to `O=C(NCCN1CCOCC1)c1cc(Sc2cccc(Cl)c2)nc2ccccc12`, the growth rescue is 1.79%.

For `Oc1ccc2ccccc2c1N=Nc1nccs1`, the growth rescue was 118% (active).

Consider `CC(=O)NNc1cc(=O)c2c(=O)n(C)c(=O)n(C)c2[nH]1`, for which the growth rescue is -1.81%.

As for `O=C(Nc1sc2c(c1C(=O)O)CCC2)c1ccccc1F`, the growth rescue is 0.175%.

Turning to `COc1cc(NC(=O)CSc2ccc(-c3cccnc3)nn2)cc(OC)c1`, the growth rescue is -0.74%.

Turning to `CCOc1ccc(NS(=O)(=O)c2ccc(C)c(C(N)=O)c2)cc1`, the growth rescue is -1.27%.

Consider `Cc1cc(C)cc(OCC(=O)NNC(=O)c2cc3ccccc3oc2=O)c1`, for which the growth rescue was -1.97%.

Consider `O=C(O)c1cc2ccccc2c(=O)s1`, for which the growth rescue was -1.29%.

Take `CCCCCCCCn1c2c(c(=N)c3c1CCC3)CCCC2`: the growth rescue is -1.32%.

Take `S=C(Nc1ccc(Br)cc1)NC1CCN(Cc2ccccc2)CC1`: the growth rescue is 1.33%.

As to `CCCCCCCCCCCCn1ccc(=N)cc1`, the growth rescue was 174% (active).

`COc1ccccc1C(=O)NCC(=O)OCC(=O)Nc1nnc(-c2ccccc2)o1`: the growth rescue is -1.88%.

For the molecule `CSCCC(NC(=O)c1ccccc1)C(=O)N1CCN(Cc2ccc(Cl)cc2)CC1` (stereo not drawn), the growth rescue was 0.474%.
